Species on record: Homo sapiens
Test: To identify inhibition of the IFN signalling (Jak-Stat) pathway via expression of an eGFP reporter gene under the control of an IFN-stimulated response element (ISRE) containing MxA promoter.
Format: functional
Set-up: scale not given: direction of the effect not stated beside the values
Details: 30 µM

Row | SMILES | Percent Effect
1 | CCn1ccnc1CNCC1CCCN1c1cc(NC)ncn1 (stereo not drawn) | 12.1%
2 | Cc1[nH]c2ccccc2c1-c1ccnc(NCCN2CCOCC2)n1 | 21.5%
3 | COc1cc(S(=O)(=O)N2CCCc3ccccc32)cc(C(=O)O)c1OC | 9.13%
4 | CN(C)C[C@H]1OC[C@@H]2CCN(S(=O)(=O)c3cccs3)C[C@@H]21 | 0.627%
5 | COc1ccc(OC)c(C2CCN(Cc3nc(C)n4ccccc34)C2)c1 (stereo not drawn) | 17.9%
6 | Cc1cccc(C(=O)N2C[C@@H](OCc3cccnc3)[C@H]3OCCC[C@@H]32)n1 | 5.3%
7 | Cc1ccc(Cl)cc1N1CCC(CNC(=O)CCn2ccnn2)C1 (stereo not drawn) | 24.6%
8 | CC(C(=O)N1CCCC1)N1CCC(c2nccn2CC2CCC2)CC1 (stereo not drawn) | 1.41%
9 | O=C(CSc1ccc(F)c(F)c1)NS(=O)(=O)c1ccc2c(c1)OCCO2 | 12.6%
10 | CCCc1cc(C(=O)N2CCOC(c3nc(-c4cccs4)no3)C2)no1 (stereo not drawn) | 17%
11 | O=C(Nc1ccccc1)C1=CC2(CCNCC2)c2ccccc21 | -1.59%
12 | CCCn1nc2c(cc1=O)CN(CC(=O)Nc1ccncc1)CC2 | 3.95%
13 | c1ccc(CNC2CCc3ncnn3C2)nc1 (stereo not drawn) | 30.1%
14 | Cc1n[nH]c(=O)c2c(NC(=O)CN3CCCC(C(F)(F)F)C3)oc(C)c12 (stereo not drawn) | -1.71%
15 | CCn1c(C)cc(C(=O)N2CCCC(n3nc(C)nc3C)C2)c1C (stereo not drawn) | 4.11%
16 | N#Cc1ccccc1OCCN1CCn2c(nnc2C2CC2)C1 | -1.08%
17 | O=C(NCCC1=CCCCC1)C1CCN(c2ccc3nncn3n2)CC1 | 28.5%
18 | c1ccc(-c2cnc(CNC3CCCN(c4cccnn4)C3)o2)cc1 (stereo not drawn) | 7.96%
19 | COc1ccc(C(=O)N2CC[C@H](CO)[C@H](O)C2)c(C)c1 | 0.399%

Each compound was assayed against T1, Tyrosyl-tRNA synthetase, putative (Trypanosoma cruzi (strain CL Brener)) (UniProt Q4DSP6) (assay: Trypanosoma cruzi tyrosyl tRNA synthetase (TcYRS) _High Tyrosine SOP). Details: 30 µM.
T1 sequence (whole entry): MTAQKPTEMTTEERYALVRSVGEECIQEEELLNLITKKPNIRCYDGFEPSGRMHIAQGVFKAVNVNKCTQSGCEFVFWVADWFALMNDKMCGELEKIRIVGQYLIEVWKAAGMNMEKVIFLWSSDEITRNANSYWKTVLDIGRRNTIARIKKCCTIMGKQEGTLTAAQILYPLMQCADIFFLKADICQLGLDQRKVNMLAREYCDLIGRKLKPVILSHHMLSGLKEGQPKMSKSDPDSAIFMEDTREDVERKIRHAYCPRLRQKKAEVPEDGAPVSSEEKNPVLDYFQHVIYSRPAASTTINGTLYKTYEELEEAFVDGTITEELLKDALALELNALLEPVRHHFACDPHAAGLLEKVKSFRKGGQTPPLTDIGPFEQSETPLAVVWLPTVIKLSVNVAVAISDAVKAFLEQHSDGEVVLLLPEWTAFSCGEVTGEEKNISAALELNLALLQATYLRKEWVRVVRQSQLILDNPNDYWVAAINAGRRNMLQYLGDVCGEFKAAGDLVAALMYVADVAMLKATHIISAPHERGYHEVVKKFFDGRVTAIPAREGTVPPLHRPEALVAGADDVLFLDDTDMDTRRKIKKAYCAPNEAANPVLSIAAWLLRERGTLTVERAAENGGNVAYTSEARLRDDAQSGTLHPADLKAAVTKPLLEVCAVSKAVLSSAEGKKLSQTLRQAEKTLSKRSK
Format: functional
Set-up: scale not given: direction of the effect not stated beside the values

Row | SMILES | Percent Effect
20 | CCc1noc(C(C)N2CCN(Cc3nnc(C4CC4)o3)CC2)n1 (stereo not drawn) | 0.526%
21 | CN(C)CCN1CCCC12CCN(C(=O)c1cnccn1)CC2 | 7.73%
22 | CC(C)(C)c1n[nH]c(C2CN(C(=O)CCc3cscn3)CCO2)n1 (stereo not drawn) | 3.35%
23 | Cc1nn2cccnc2c1C(=O)N1CCCC(n2ccnc2)C1 (stereo not drawn) | 3.68%
24 | Cc1ccc2oc(C(=O)N3CCCC(c4noc(C)n4)C3)cc2n1 (stereo not drawn) | 4.31%
25 | CN1CC(c2ccccc2)CC12CCN(C(=O)c1c(Cl)cnn1C)CC2 (stereo not drawn) | 5.85%
26 | O=C(NCC1CC1)C1CCC2(CCN(C(=O)c3ccccn3)CC2)O1 (stereo not drawn) | -4.83%
27 | CC(C)CN1CCN(C(=O)NCc2cccnc2-n2cccn2)CC1 | 5.79%
28 | Fc1ccc(-c2n[nH]cc2-c2ccnc(NCCN3CCCC3)n2)cc1 | -5.79%
29 | NCc1cn(-c2ccccc2C(=O)NCc2ccccc2)cn1 | 6.35%
30 | CC(C)CCC(=O)NC(C)c1nnc2n1CCCCC2 (stereo not drawn) | 2.94%
31 | CC(=O)N1CCCC1c1cc(N2CCN(C3CCCC3)CC2)cc(C)n1 (stereo not drawn) | 4.23%
32 | O=C1CCC(C(=O)NCc2nn(-c3ccccc3)c3c2CCC3)CN1 (stereo not drawn) | 1.44%
33 | COc1ccc(CNCc2ccc(N3CCCCC3)nc2)cc1OC | 8.13%
34 | CN1CC(=O)N(c2cnn(C)c2)CC12CCN(C(=O)c1ccsc1)C2 (stereo not drawn) | 2.63%
35 | CCN(C)c1ncnc2c1CCN(Cc1ccc(OC)cc1)CC2 | 0.526%
36 | CCOc1ncccc1CNC(=O)Nc1ccc(N(C)C)nc1 | 0.98%
37 | Cc1nc(C)n(CC2CN(CCOCC(F)(F)F)CCO2)n1 (stereo not drawn) | -1.58%
38 | CN(CCNC(=O)c1scnc1Cl)c1ccccc1 | 1.58%
39 | Cc1[nH]ncc1C(=O)N1CCN(CC(O)C(C)(C)C)CC1 (stereo not drawn) | 6.22%

Row | SMILES | Percent Effect
40 | CCn1ccnc1CNCC1CCCN1c1cc(NC)ncn1 (stereo not drawn) | 4.74%
41 | Cc1[nH]c2ccccc2c1-c1ccnc(NCCN2CCOCC2)n1 | -1.58%
42 | COc1cc(S(=O)(=O)N2CCCc3ccccc32)cc(C(=O)O)c1OC | 0.526%
43 | CN(C)C[C@H]1OC[C@@H]2CCN(S(=O)(=O)c3cccs3)C[C@@H]21 | -0.526%
44 | COc1ccc(OC)c(C2CCN(Cc3nc(C)n4ccccc34)C2)c1 (stereo not drawn) | 13.3%
45 | Cc1cccc(C(=O)N2C[C@@H](OCc3cccnc3)[C@H]3OCCC[C@@H]32)n1 | 8.95%
46 | Cc1ccc(Cl)cc1N1CCC(CNC(=O)CCn2ccnn2)C1 (stereo not drawn) | 5.26%
47 | CC(C(=O)N1CCCC1)N1CCC(c2nccn2CC2CCC2)CC1 (stereo not drawn) | 9.04%
48 | O=C(CSc1ccc(F)c(F)c1)NS(=O)(=O)c1ccc2c(c1)OCCO2 | -4.31%
49 | CCCc1cc(C(=O)N2CCOC(c3nc(-c4cccs4)no3)C2)no1 (stereo not drawn) | -12.7%
50 | O=C(Nc1ccccc1)C1=CC2(CCNCC2)c2ccccc21 | -2.9%
51 | CCCn1nc2c(cc1=O)CN(CC(=O)Nc1ccncc1)CC2 | 3.92%
52 | c1ccc(CNC2CCc3ncnn3C2)nc1 (stereo not drawn) | 9.09%
53 | Cc1n[nH]c(=O)c2c(NC(=O)CN3CCCC(C(F)(F)F)C3)oc(C)c12 (stereo not drawn) | 3.35%
54 | CCn1c(C)cc(C(=O)N2CCCC(n3nc(C)nc3C)C2)c1C (stereo not drawn) | 1.44%
55 | N#Cc1ccccc1OCCN1CCn2c(nnc2C2CC2)C1 | 2.63%
56 | O=C(NCCC1=CCCCC1)C1CCN(c2ccc3nncn3n2)CC1 | 4.79%
57 | c1ccc(-c2cnc(CNC3CCCN(c4cccnn4)C3)o2)cc1 (stereo not drawn) | 14.8%
58 | COc1ccc(C(=O)N2CC[C@H](CO)[C@H](O)C2)c(C)c1 | 7.98%

— ChEMBL document CHEMBL3988442, “University of Dundee, Small-Polar-MMV Screening Library” (2021)
